Results filed as inconclusive are left out. Activity calls are given as the source filed them. Calls follow the shape of the dose curve; as a rule, active = well fitted inhibition curve with a large enough effect; inconclusive = small, poorly fitted or top-dose-only effect; inactive = flat fitted curve, though single readings scatter.
System: HACAT
Assay: qHTS assay to identify novel small-molecules to repurpose for Merkel cell carcinoma treatment (AID 1296009); also: nearly all actives have a fitted effect of over 60% in size
Settings: MCC and control cell lines, CellTiter-Glo viability, 72 h; at 44.8 µM (top of the series) unless noted
Summary of the method: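 Cells were incubated with compound for 72 hr at 37 degree celsius before CellTiter-Glo addition. Luminescence was normalized with no-cell wells as full cytotoxicity and DMSO as baseline.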

Structure (SMILES)	outcome
COc1ccc2c(NC(=O)Nc3cccc(C(F)(F)F)n3)ccnc2c1	inactive
CC(C)(C)c1ccc(C(=O)Nc2cn3cc(-n4ccnc4)ccc3n2)cc1	inactive
CCOC(=O)N1CCC(N2CCC[C@@H](NC(=O)c3ccccc3C)C2)CC1	inactive
Cc1nc(C(=O)N2CCC[C@H]2Cc2nnc(-c3ccccc3)o2)c(-c2ccccc2F)s1	inactive
CC(=O)c1c(C)cc2cccc(O)c2c1O[C@@H]1O[C@H](CO)[C@@H](O)[C@H](O)[C@H]1O	inactive
CCCn1cc2c(nc(NC(=O)Nc3ccc(OC)cc3)n3nc(-c4ccco4)nc23)n1	inactive
O=C(O)c1cc(N(Cc2ccc(C3CCCCC3)cc2)C(=O)c2ccc(Oc3ccccc3)cc2)ccc1O	inactive
COc1cc2nc(N3CCN(C(=O)COc4c(OC)cccc4C(C)C)CC3)nc(N)c2cc1OC	inactive
CC(=O)C=C=C1C(C)(C)CC(O)CC1(C)O[C@@H]1O[C@H](CO[C@H]2OC[C@](O)(CO)[C@H]2O)[C@@H](O)[C@H](O)[C@H]1O (some centres not stated)	inactive [at 17.4 µM]
Cc1cc(C)c(-n2cc(C)c3c(Cl)nc(C)nc32)c(C)c1	inactive
O=[N+]([O-])c1ccc(Oc2ccc3c(c2)CCC(c2ccccc2)O3)nc1 (configuration not stated)	inactive
CC1(C)CC[C@]2(C(=O)O)[C@H](O)C[C@]3(C)C(=CCC4[C@@]5(C)CC[C@H](O[C@@H]6O[C@H](CO[C@@H]7OC[C@H](O)[C@H](O)[C@H]7O[C@@H]7OC[C@H](O)[C@H](O)[C@H]7O)[C@@H](O)[C@H](O)[C@H]6O)C(C)(C)C5CC[C@]43C)[C@@H]2C1 (some centres not stated)	inactive [at 9.27 µM]

Reference: PubChem BioAssay (NCATS)
